Experimental data as given in PubChem BioAssay (NCATS).
Results filed as inconclusive are left out. Activity calls are given as the source filed them. The call rests on the fitted dose curve; in most records, active means well fitted curve in the direction sought with a large enough effect; inconclusive means small, poorly fitted or top-dose-only effect, or another doubt; inactive means no such curve, though single readings can be large; an effect the other way counts as inactive or inconclusive.

Key:
CAOV3 = test: Primary qHTS to identify gynecologic anti-cancer compounds using libraries of approved drugs and bioactive compounds (AID 1345084); settings: Gynecologic cancer cell panel viability, ATPlite luminescence, 48 h; series mostly up to 57.5 µM; further: nearly all actives have a fitted effect of over 55% in size
Method in brief: (§1)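 Cells, 1,000 per well, were allowed to settle for 16 h at 37 C before compound addition. Five concentrations were tested for 48 h, and viability was read by ATPlite luminescence after 15 min at room temperature.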

CASKI = test: as above; settings: Gynecologic cancer cell panel viability, ATPlite luminescence, 48 h; series mostly up to 57.5 µM
Method in brief: as §1

Es-2 = test: as above; settings: Gynecologic cancer cell panel viability, ATPlite luminescence, 48 h; series mostly up to 57.5 µM
Method in brief: as §1

HeLa = test: as above; settings: Gynecologic cancer cell panel viability, ATPlite luminescence, 48 h; series mostly up to 57.5 µM
Method in brief: as §1

Hek293T = test: as above; settings: Gynecologic cancer cell panel viability, ATPlite luminescence, 48 h, control line for the selectivity index; series mostly up to 57.5 µM
Method in brief: as §1

JEG-3 = test: as above; settings: Gynecologic cancer cell panel viability, ATPlite luminescence, 48 h; series mostly up to 57.5 µM
Method in brief: as §1

PA-1 = test: as above; settings: Gynecologic cancer cell panel viability, ATPlite luminescence, 48 h; series mostly up to 57.5 µM
Method in brief: as §1

Tov112D = test: as above; settings: Gynecologic cancer cell panel viability, ATPlite luminescence, 48 h; series mostly up to 57.5 µM
Method in brief: as §1

C33A = test: as above; settings: Gynecologic cancer cell panel viability, ATPlite luminescence, 48 h; series mostly up to 57.5 µM
Method in brief: as §1

OV90 = test: as above; settings: Gynecologic cancer cell panel viability, ATPlite luminescence, 48 h; series mostly up to 57.5 µM
Method in brief: as §1

Tov-21-G = test: as above; settings: Gynecologic cancer cell panel viability, ATPlite luminescence, 48 h; series mostly up to 57.5 µM
Method in brief: as §1

[1] = qHTS assay to identify inhibitors of the type 1 interferon - major histocompatibility complex class I in skeletal muscle: Counter screen cell viability and HiBit confirmation (AID 1347412); settings: iHSKM muscle cells + IFN-b, HiBiT or CellTiter-Glo, 24 h; for Potency: HiBiT; for activity change, negative = inhibition: Viability, at 45.9 µM (top of the series); on all read-outs here: nearly all actives have a fitted effect of over 60% in size
Method in brief: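 Human myoblast knock-in line, 4.0 ng/ml IFN-beta stimulation, 24 h compound treatment. Endpoints: HiBiT lytic luminescence (HLA-B level) and CellTiter Glo (ATP). Dosing 12 concentrations, 3-fold steps, 46 uM highest final.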

SKOV3 = test: Primary qHTS to identify gynecologic anti-cancer compounds using libraries of approved drugs and bioactive compounds (AID 1345084); settings: Gynecologic cancer cell panel viability, ATPlite luminescence, 48 h; series mostly up to 57.5 µM; further: nearly all actives have a fitted effect of over 55% in size
Method in brief: as §1
On the % scale 0 is the no-effect control and ±100 the full control effect; potency means the concentration at half of the fitted maximal effect.

C[C@@H]1CCC2C(C)(C)[C@H](O)CC[C@]2(C)[C@@]12Cc1c(O)cc3c(c1O2)CNC3=O (some centres not stated)
inactive: Potency (CAOV3)

COc1ccc(F)cc1-c1cc(NC(=O)[C@@H]2CCCNC2)ncc1Cl
active: Potency (CASKI) 891 nM | Potency (Es-2) 794 nM | Potency (HeLa) 708 nM | Potency (Hek293T) 398 nM | Potency (PA-1) 355 nM | Potency (Tov112D) 708 nM
inactive: Potency (CAOV3) | Potency (JEG-3)

CC[C@H](C)[C@H](NC(=O)[C@H]([C@@H](C)CC)N(C)C(C)=O)C(=O)N[C@H](C(=O)N[C@@H](CC(C)C)C(=O)[C@@]1(C)CO1)[C@@H](C)O
active: Potency (C33A) 100 nM | Potency (HeLa) 100 nM | Potency (Tov112D) 100 nM
inactive: Potency (JEG-3)

Cc1ccc(C(=O)Nc2noc3ccccc23)cc1
active: Potency (CAOV3) 15800 nM | Potency (CASKI) 22400 nM | Potency (Es-2) 15800 nM | Potency (HeLa) 22400 nM | Potency (Hek293T) 15800 nM | Potency (OV90) 11200 nM | Potency (Tov-21-G) 28200 nM | Potency (Tov112D) 28200 nM

CC(C)c1c2cc(-c3ccnc(NC4CCC(NC5CCOCC5)CC4)n3)ccc2nn1C (configuration not stated)
inactive: Potency (CAOV3) | Potency (JEG-3) | activity change, negative = inhibition [1] -6.54%
active: Potency (CASKI) 631 nM | Potency (Es-2) 316 nM | Potency (HeLa) 708 nM | Potency (PA-1) 355 nM | Potency (Tov112D) 398 nM | Potency [1] 249 nM

COc1cc2nc(N3CCCC3)nc(NCCCCCN3CCCC3)c2cc1OC
active: Potency (C33A) 15800 nM | Potency (HeLa) 25100 nM | Potency (Hek293T) 15800 nM | Potency (OV90) 25100 nM | Potency (PA-1) 6310 nM | Potency (SKOV3) 12600 nM

COc1ncc(Nc2ncc([C@@H](C)N3CCN(S(C)(=O)=O)CC3)cc2-c2nc(C)nc(N)n2)cc1F
active: Potency (CASKI) 398 nM | Potency (Hek293T) 1260 nM | Potency (SKOV3) 398 nM
inactive: Potency (CAOV3) | Potency (Es-2) | Potency (HeLa) | Potency (OV90) | Potency (PA-1) | Potency (Tov112D)

Nc1ccc(/C=C/C(=O)NCc2cc3cc(-c4ccc(C(=O)N5CCC(F)(F)CC5)cc4)cc(-c4ccc(F)cc4)c3o2)cn1
active: Potency (C33A) 7080 nM | Potency (HeLa) 4470 nM | Potency (Hek293T) 3980 nM | Potency (JEG-3) 1580 nM | Potency (OV90) 3550 nM | Potency (PA-1) 1410 nM | Potency (SKOV3) 1780 nM | Potency (Tov-21-G) 3160 nM

CC(C)c1cc(CNc2nc(Nc3cc(C4CC4)[nH]n3)cc(N3CCN(C)CC3)n2)on1
active: Potency (CAOV3) 282 nM | Potency (CASKI) 2820 nM | Potency (Es-2) 7940 nM | Potency (HeLa) 251 nM | Potency (Hek293T) 2000 nM | Potency (OV90) 3160 nM | Potency (PA-1) 398 nM | Potency (SKOV3) 1000 nM | Potency (Tov112D) 5010 nM | Potency [1] 1980 nM
inactive: activity change, negative = inhibition [1] 6.65%

C=CC(=O)Nc1cc(Nc2nccc(-c3c[nH]c4ccccc34)n2)c(OC)cc1N(C)CCN(C)C
active: Potency (CAOV3) 28200 nM | Potency (CASKI) 28200 nM | Potency (Es-2) 20000 nM | Potency (HeLa) 15800 nM | Potency (PA-1) 4470 nM

CCC1C(=O)OC23C=C[C@@H]4C(C(=O)O)=CO[C@H](O[C@@H]12)[C@@H]43 (some centres not stated)
inactive: Potency (CAOV3) | Potency (CASKI) | Potency (Es-2) | Potency (HeLa) | Potency (Hek293T) | Potency (JEG-3) | Potency (OV90) | Potency (PA-1) | Potency (SKOV3)

CCC1=CC2CN(C1)Cc1c([nH]c3ccccc13)[C@@](C(=O)OC)(c1cc3c(cc1OC)N(C)[C@H]1[C@@](O)(C(=O)OC)[C@H](OC(C)=O)[C@]4(CC)C=CCN5CC[C@]31[C@@H]54)C2 (some centres not stated)
inactive: Potency (CAOV3) | Potency (CASKI)
active: Potency (Es-2) 282 nM | Potency (HeLa) 126 nM | Potency (Tov-21-G) 89.1 nM | Potency (Tov112D) 70.8 nM

Cc1onc(C(=O)N2CCN(C(c3ccc(Cl)cc3)c3ccc(Cl)cc3)CC2)c1[N+](=O)[O-]
active: Potency (CAOV3) 2240 nM | Potency (Es-2) 1000 nM | Potency (PA-1) 8910 nM | Potency (SKOV3) 7940 nM | Potency (Tov-21-G) 1120 nM | Potency (Tov112D) 7940 nM
inactive: Potency (CASKI) | Potency (HeLa) | Potency (Hek293T) | Potency (OV90)

CN(C)C/C=C/C(=O)Nc1cc2c(Nc3ccc(F)c(Cl)c3)ncnc2cc1OC1CCOC1 (configuration not stated)
inactive: Potency (JEG-3)
active: Potency (C33A) 20000 nM | Potency (Tov-21-G) 5620 nM

CCOc1cc(N2CCC(O)CC2)ccc1Nc1ncc2c(n1)N(C1CCCC1)CCC(=O)N2C
inactive: Potency (C33A) | Potency (JEG-3) | Potency (Tov112D)
active: Potency (SKOV3) 8910 nM

CC1(C)CC[C@]23CO[C@@]4(CCC5[C@@]6(C)CC[C@H](O[C@@H]7OC[C@H](O[C@@H]8O[C@H](CO)[C@@H](O)[C@H](O)[C@H]8O)[C@H](O)[C@H]7O[C@@H]7O[C@H](CO)[C@@H](O[C@@H]8O[C@H](CO)[C@@H](O)[C@H](O)[C@H]8O)[C@H](O)[C@H]7O)[C@@](C)(CO)C6CC[C@@]5(C)[C@]4(C)C[C@H]2OC2OCC(O)C(O)C2O)C3C1 (some centres not stated)
inactive: activity change, negative = cytotoxicity (C33A) -28.5% [at 6.55 µM] | activity change, negative = cytotoxicity (HeLa) -27.3% [at 6.55 µM]

CC(C)c1cc(C(=O)N2CC[C@H](NC(=O)C3CC3)C2)n[nH]1
inactive: Potency (CAOV3) | Potency (CASKI) | Potency (Es-2) | Potency (HeLa) | Potency (Hek293T) | Potency (JEG-3) | Potency (OV90) | Potency (PA-1) | Potency (SKOV3) | Potency (Tov-21-G) | Potency (Tov112D)

CC(=O)c1cc(C(=O)N[C@@H](C)Cn2ccc(-c3ccc(C#N)c(Cl)c3)n2)[nH]n1
inactive: Potency (CAOV3) | Potency (CASKI) | Potency (Es-2) | Potency (HeLa) | Potency (JEG-3) | Potency (PA-1) | Potency (Tov-21-G) | Potency (Tov112D)

CN1CCC(Nc2nc(Nc3ccc(Oc4ccccc4)cc3)c3c(=O)[nH]cc(Br)c3n2)CC1
inactive: Potency (C33A) | Potency (Hek293T) | Potency (JEG-3) | Potency (OV90) | Potency (Tov-21-G) | Potency (Tov112D)

COc1cc(C(=O)NC2CCN(C)CC2)c(F)cc1Nc1ncc2c(n1)N(C1CCCC1)CC(F)(F)C(=O)N2C
active: Potency (C33A) 282 nM | Potency (Es-2) 35500 nM | Potency (PA-1) 158 nM
inactive: activity change, negative = inhibition [1] -23.9%

CC[C@]1(O)CC2CN(CCc3c([nH]c4ccccc34)[C@@](C(=O)OC)(c3cc4c(cc3OC)N(C=O)[C@H]3[C@@](O)(C(=O)OC)[C@H](OC(C)=O)[C@]5(CC)C=CCN6CC[C@]43[C@@H]65)C2)C1 (some centres not stated)
inactive: Potency (CAOV3)
active: Potency (CASKI) 89.1 nM | Potency (Es-2) 447 nM | Potency (HeLa) 282 nM | Potency (OV90) 1780 nM | Potency (PA-1) 126 nM | Potency (Tov-21-G) 126 nM | Potency (Tov112D) 158 nM

O=C(NCc1ccc(S(=O)(=O)c2cc(F)cc(F)c2)cc1)c1ccc2nccn2c1
active: Potency (CAOV3) 316 nM

O=C(O)c1cc2cccc([N+](=O)[O-])c2[nH]1
inactive: Potency (CAOV3) | Potency (CASKI) | Potency (Es-2) | Potency (HeLa) | Potency (Hek293T) | Potency (JEG-3) | Potency (OV90) | Potency (PA-1) | Potency (SKOV3) | Potency (Tov-21-G)

CC1=C(C(=O)O[C@@H]2O[C@H](COC3OCC(O)C(O)C3O)[C@@H](O)[C@H](O)[C@H]2O)C(C)(C)CCC1 (some centres not stated)
inactive: Potency (CAOV3) | Potency (CASKI) | Potency (Es-2) | Potency (HeLa) | Potency (Hek293T) | Potency (JEG-3) | Potency (OV90) | Potency (PA-1) | Potency (SKOV3) | Potency (Tov-21-G) | Potency (Tov112D)
